Only a selection was taken, and hits are over-represented in it overall.
KDM4E inh: blocks human JMJD2E demethylase activity. B2RXH2. JMJD2E catalytic domain, FDH-coupled NADH fluorescence (FDH is formaldehyde dehydrogenase). Potency, µM (series often up to 57.1 µM), for the others: at the top dose activity change, negative = inhibition, actives largely listed as inhibitors. 230,000 tested, 1.6% active. AID 2147; active means well fitted inhibition curve with a large enough effect, not every such curve was filed as active; inconclusive means small, poorly fitted or top-dose-only effect, or another doubt; inactive means no such curve, though single readings can be large or run the other way;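 further: potency means the concentration at half of the fitted maximal effect; 0% = wells with enzyme and -100% = buffer wells without enzyme; nearly all actives have a fitted effect of over 50% in size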
CtBP-E1A blk: CtBP/E1A binding inhibition | AID 651724 | activity change, % (no concentration beside the values) | AlphaScreen GST-E1A/His-CtBP binding, 1536-well; active compounds read low | 340,000 tested, 0.49% active
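In 5 uL wells, 23 nL compound meets equimolar GST-E1A and His-CtBP (5X stock 125 nM each) for 2 h, 37 °C. Beads (5X, 50 ug/mL) then 1 h, 37 °C, dark.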
Six1-Eya2 inh: blocks human Six1 binding to Eya2; activity change, % (test concentration not listed); Q15475+O00167; AlphaScreen GST-Six1/His-Eya2 binding, biochemical; active compounds read low; 360,000 tested, 0.56% active
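Compounds are tested against tagged Six1 and Eya2 proteins bridged by glutathione donor and nickel acceptor beads; after a one-hour incubation at 37 °C without light, AlphaScreen emission is recorded.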
L3MBTL1 block: blocks human L3MBTL1; Q9Y468; 230,000 tested, 0.66% active; AID 485360; Potency, µM (highest dose often 57.1 µM), without a hit: top-dose activity, negative = inhibition, usual class: inhibitors; AlphaScreen L3MBTL1–H3K9me1 peptide binding; active means well fitted inhibition curve with a large enough effect; inconclusive means small, poorly fitted or top-dose-only effect; inactive means no such curve, though single readings can be large or run the other way; further: potency means the concentration at half of the fitted maximal effect; nearly all actives have a fitted effect of over 60% in size
Target sequence (Q9Y468 whole entry, looked up): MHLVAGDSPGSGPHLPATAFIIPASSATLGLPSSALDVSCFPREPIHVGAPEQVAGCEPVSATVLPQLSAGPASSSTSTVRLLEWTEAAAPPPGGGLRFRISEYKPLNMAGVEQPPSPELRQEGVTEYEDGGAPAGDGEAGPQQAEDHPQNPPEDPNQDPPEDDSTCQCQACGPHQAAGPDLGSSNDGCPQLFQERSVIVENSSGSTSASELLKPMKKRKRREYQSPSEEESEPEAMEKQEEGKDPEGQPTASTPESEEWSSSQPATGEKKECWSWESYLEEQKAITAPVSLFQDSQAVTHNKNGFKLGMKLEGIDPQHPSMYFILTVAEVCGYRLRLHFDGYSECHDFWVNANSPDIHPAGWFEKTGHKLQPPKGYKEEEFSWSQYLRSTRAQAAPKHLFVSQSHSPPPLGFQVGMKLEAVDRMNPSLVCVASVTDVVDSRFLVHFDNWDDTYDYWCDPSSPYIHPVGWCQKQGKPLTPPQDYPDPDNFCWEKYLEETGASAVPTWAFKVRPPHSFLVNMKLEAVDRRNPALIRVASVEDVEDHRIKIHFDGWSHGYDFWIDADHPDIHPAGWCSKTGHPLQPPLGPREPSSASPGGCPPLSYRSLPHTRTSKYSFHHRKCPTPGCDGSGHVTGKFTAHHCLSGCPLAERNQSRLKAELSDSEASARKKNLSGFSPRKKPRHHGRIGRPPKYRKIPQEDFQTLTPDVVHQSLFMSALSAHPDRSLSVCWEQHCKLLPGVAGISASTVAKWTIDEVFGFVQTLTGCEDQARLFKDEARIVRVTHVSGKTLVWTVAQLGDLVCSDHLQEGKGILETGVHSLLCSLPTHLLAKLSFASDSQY
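Displacement of a biotinylated histone H3(1-15) peptide monomethylated at Lys9 (75 nM) from L3MBTL1 (50 nM) was measured by AlphaScreen after a 30 min room-temperature compound incubation; cefsulodin titration served as intraplate control.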
* marks the source's active call; other numbers are inactive results; ! = not confirmed by another sample; [ ] = dose if it differs, or a comment. Unless noted, no stated cut-off is given here; in the data, active means activity change below about -65%; inconclusive means mostly about -30% to -63%; inactive means weaker than that. Unless noted, on the % scale 0 is the no-effect control and ±100 the full control effect.

How did COC(=O)c1ccc(C(NC(=O)OCc2ccccc2)/C(=C/[C@@H](C)C(=O)NCc2ccc(S(C)(=O)=O)cc2)c2cccnc2)cc1 (stereo partly drawn) do in these assays?
KDM4E inh: -2.4%

How did COC(=O)/C(=C1/Oc2ccc(C(C)(C)C)cc2S1)C(F)(F)F do in these assays?
KDM4E inh: 4.4%; CtBP-E1A blk: 0.9; Six1-Eya2 inh: 8.4; L3MBTL1 block: -2.3%

Results for O=C1C(Cl)=C(Nc2ccc(O)cc2)C(=O)c2ccccc21 ?
KDM4E inh: -1.6%; CtBP-E1A blk: -15.6; Six1-Eya2 inh: -0.5; L3MBTL1 block: -1.9%

What do the screens show for `COC(=O)[C@H](Cc1ccccc1)NC(=O)[C@H]1C[C@@H]1[C@H](NC(=O)OCc1ccccc1)c1ccccc1`?
KDM4E inh: 6.6%

Results for O=c1cc(CSc2ccc(Cl)cc2)nc(-c2ccccn2)[nH]1 ?
Six1-Eya2 inh: -93.2*

How did Cc1ccccc1NCc1ccc(O)c2ncccc12 do in these assays?
KDM4E inh: 7.08µM*; CtBP-E1A blk: -94.7*; Six1-Eya2 inh: -90.7*; L3MBTL1 block: inconclusive

How did CC(=O)C1=C(S(=O)(=O)c2ccc(C)cc2)CS(=O)(=O)C1 do in these assays?
KDM4E inh: 14.1µM*; CtBP-E1A blk: -1.6; Six1-Eya2 inh: -13.7; L3MBTL1 block: 3.9%

What do the screens show for `C[C@@H](C(=O)Nc1ccc2ccccc2c1)[C@H]1C[C@]1(C)[C@H](NC(=O)Oc1ccc(F)cc1)c1ccccc1`?
KDM4E inh: 12.8%

What do the screens show for `O=c1c(O)c(-c2ccc(O)c(O)c2)oc2ccccc12`?
KDM4E inh: 10µM*

How did CCOc1ccc(NC(=O)CN(C)C(=O)C2CCCO2)cc1OCC (stereo not drawn) do in these assays?
CtBP-E1A blk: -3.7; Six1-Eya2 inh: -5.9; L3MBTL1 block: 2.1%

What do the screens show for `CC1=CC2=NC(=O)/C(=C\c3cc(C)n(-c4cccc(Cl)c4)c3C)C(=N)N2O1`?
KDM4E inh: 28.2µM*; CtBP-E1A blk: -22.3; Six1-Eya2 inh: -8.0; L3MBTL1 block: -4.8%

Results for Cc1ccc(Nc2nc(N)nc(CN3CCCCCC3)n2)cc1 ?
KDM4E inh: -23.2%; CtBP-E1A blk: -21.2; Six1-Eya2 inh: -28.2; L3MBTL1 block: inconclusive

What do the screens show for `CC#CCN1c2ccccc2[C@]23C[C@@H](C(=O)OC)N(C(=O)CC(C)C)C2=NC(C(=O)OC)=C(C(=O)OC)[C@H]13`?
KDM4E inh: 1.3%[11.4 µM]

Results for CC1(OC(=O)CCc2ccccc2)C(=O)C=C2C=C(c3ccc(C#N)cc3)N(CC3CC3)C=C2C1=O (stereo not drawn) ?
KDM4E inh: inconclusive; CtBP-E1A blk: -21.7; Six1-Eya2 inh: -29.6

Results for O=C(N/N=C/c1ccc([N+](=O)[O-])o1)c1cc2ccccc2o1 ?
KDM4E inh: 3.6%; Six1-Eya2 inh: -12.6

How did O=c1c(O)c(-c2ccc(O)c(O)c2)oc2cc(O)ccc12 do in these assays?
KDM4E inh: 14.1µM*!; CtBP-E1A blk: -74.2*; Six1-Eya2 inh: inconclusive

How did C[C@@H](NC(=O)c1ncn(Cc2ccccc2)c1C(=O)N[C@H](C)c1ccccc1)c1ccccc1 do in these assays?
CtBP-E1A blk: 2.0; Six1-Eya2 inh: -1.0; L3MBTL1 block: 4.1%

Results for COc1cccc2c(SCC(=O)N/N=C/c3ccc(O)cc3O)cc(C)nc12 ?
KDM4E inh: 28.2µM*; CtBP-E1A blk: -65.8*; Six1-Eya2 inh: -78.6*; L3MBTL1 block: inconclusive

What do the screens show for `COc1ccc(-c2c(C)c3cc(O)ccc3oc2=O)cc1`?
CtBP-E1A blk: -2.5; Six1-Eya2 inh: -14.2

How did Cc1ccc(C(=O)N/C(=C\c2ccco2)C(=O)NCCCn2ccnc2)cc1C do in these assays?
KDM4E inh: 1.9%; CtBP-E1A blk: 6.7; Six1-Eya2 inh: -80.6*; L3MBTL1 block: inconclusive

How did COc1cccc(/C=N/NC(=O)c2ccc(=O)n(C)c2)c1O do in these assays?
KDM4E inh: 11.2µM*; CtBP-E1A blk: -87.4*; Six1-Eya2 inh: -88.2*; L3MBTL1 block: -6.4%

How did O=C(CCC(=O)Nc1ccc(F)cc1)N/N=C/c1ccc(O)cc1 do in these assays?
CtBP-E1A blk: -29.9; Six1-Eya2 inh: -14.5

Results for O=[N+]([O-])c1ccc(C=Nc2cccc3ccccc23)s1 ?
KDM4E inh: inconclusive; CtBP-E1A blk: -69.6*; Six1-Eya2 inh: inconclusive; L3MBTL1 block: inconclusive

What do the screens show for `COc1ccccc1CNC(=O)c1c(O)c2cc(OC)c(OC)cc2[nH]c1=O`?
KDM4E inh: 3.55µM*; CtBP-E1A blk: -2.5; Six1-Eya2 inh: -1.7; L3MBTL1 block: -0.3%

What do the screens show for `CCOC(=O)c1c(-c2ccc(Cl)cc2)csc1NC(=O)CNCc1ccco1`?
KDM4E inh: 25.1µM*; CtBP-E1A blk: 1.3; Six1-Eya2 inh: -1.5

Results for COc1cccc(/C=N/NC(=O)c2cc(-c3ccccn3)nc3ccccc23)c1O ?
CtBP-E1A blk: -94.6*; Six1-Eya2 inh: -74.8*; L3MBTL1 block: -26.7%

What do the screens show for `CCOc1ncccc1C(=O)Nc1cc(S(=O)(=O)N2CCOCC2)ccc1OCC(F)(F)F`?
CtBP-E1A blk: 0.0; Six1-Eya2 inh: -9.9; L3MBTL1 block: 1.0%

Results for COc1ccc([N+](=O)[O-])cc1/C=N/NC(=O)CNC(=O)C(c1ccccc1)c1ccccc1 ?
KDM4E inh: 7.9%; CtBP-E1A blk: -11.2; Six1-Eya2 inh: -16.4; L3MBTL1 block: -11.6%

What do the screens show for `Cc1nn(-c2ccccc2)c2c1C(c1ccc(O)c(O)c1)N1C(=N2)C(Nc2ccccc2)=Nc2ccccc21` (stereo not drawn)?
KDM4E inh: 17.8µM*; CtBP-E1A blk: 5.7; Six1-Eya2 inh: 9.4; L3MBTL1 block: 0.8%

Results for CCN(CC)c1ccc(N=Cc2ccccc2[N+](=O)[O-])cc1 ?
KDM4E inh: 5.01µM*; CtBP-E1A blk: 15.9; Six1-Eya2 inh: -79.9*; L3MBTL1 block: 28.2µM*

What do the screens show for `CCc1ccc(N2CC(C(=O)NC3CCCCC3C)CC2=O)cc1` (stereo not drawn)?
CtBP-E1A blk: 0.0; Six1-Eya2 inh: -17.5

How did COc1cccc(/C=N/NC(=O)c2ccc(=O)[nH]n2)c1O do in these assays?
KDM4E inh: 12.6µM*; Six1-Eya2 inh: -79.0*; L3MBTL1 block: -21.2%

Results for O=C1NC(=S)S/C1=C\c1ccc(SCc2ccco2)o1 ?
KDM4E inh: inconclusive; CtBP-E1A blk: -11.2; Six1-Eya2 inh: inconclusive; L3MBTL1 block: 3.55µM*

Results for Cc1c(CC(=O)O)c(=O)oc2c(C)c3occ(-c4ccccc4)c3cc12 ?
CtBP-E1A blk: 0.0; Six1-Eya2 inh: -77.1*

What do the screens show for `COC(=O)/C(=C1/Oc2cc(C)oc(=O)c2S1)C(F)(F)F`?
KDM4E inh: -3.0%; CtBP-E1A blk: -83.2*; Six1-Eya2 inh: inconclusive; L3MBTL1 block: 7.9%

What do the screens show for `CC12C=C(/C=C/CCc3ccco3)C(C)(C1)[C@H](CCc1ccco1)CC2=O` (stereo partly drawn)?
KDM4E inh: 0.9%

Results for CN1C(=O)c2cccc(N(C)C)c2C1=O ?
KDM4E inh: 5.0%; CtBP-E1A blk: -12.6; Six1-Eya2 inh: 2.1; L3MBTL1 block: 15.5%

What do the screens show for `COc1ccc2ccc3c(c2c1)N=CC1(O3)N(C)c2ccccc2C1(C)C` (stereo not drawn)?
KDM4E inh: 14.1µM*; CtBP-E1A blk: 4.2; Six1-Eya2 inh: -6.7; L3MBTL1 block: 31.6µM*

How did O=C(CSc1nc(-c2ccccc2)nc2ccccc12)Nc1cccc(C(=O)O)c1 do in these assays?
KDM4E inh: 16.4%; CtBP-E1A blk: -29.6; Six1-Eya2 inh: inconclusive; L3MBTL1 block: -6.2%
